Experimental findings from PubChem BioAssay (EPA / NIEHS) are described below.

By AC50 is commonly meant the concentration giving half of the maximal activity seen.

Results filed as inconclusive are left out. Calls of active or inactive are those of the source. How the source made its calls, unless noted: active means hit-call score of the fitted dose curve at least 0.9, where 1 is the maximum; inactive means score below 0.9.

Experiment [1] is described as follows: ATG_NFI_CIS: Attagene CIS-FACTORIAL HepG2 Assay for human Nuclear Factor I (NFI) (AID 2282989). As to conditions: HepG2 cis-regulatory reporter, NFI response element transcription; actives raise or lower the signal. The procedure, abridged: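 Reporter transcription driven by endogenous transcription factors in HepG2 cells; 24 h treatment. Quantitation by labelled RT-PCR fragments on capillary electrophoresis, gain- or loss-of-signal relative to DMSO.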

Experiment [2] deals with Myc proto-oncogene protein (Homo sapiens) (UniProt P01106). Description: ATG_Myc_CIS: Attagene CIS-FACTORIAL HepG2 Assay for human Myelocytomatosis (Myc) Proto-Oncogene Transcription Factor (AID 2282990). As to conditions: HepG2, Attagene cis-reporter transcription factor activity; actives raise or lower the signal. In a few lines:
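HepG2 cells transiently transfected with multiple cis-promoter-driven reporter transcription units, so endogenous TF activity is read. After 24 h compound exposure, reporter mRNA was quantified by RT-PCR, 6-FAM labelling, HpaI digestion and capillary electrophoresis; bidirectional fit versus DMSO.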

The nature of experiment [3]: ATG_NF_kB_CIS: Attagene CIS-FACTORIAL HepG2 Assay for human Nuclear Factor Kappa B (NF-kB) (AID 2282991). As to conditions: HepG2 Attagene cis-factorial NF-kB reporter mRNA; actives raise or lower the signal. In a few lines: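 Read-out: reporter transcript levels quantified by RT-PCR plus capillary electrophoresis of 6-FAM-labelled, HpaI-cut fragments. Transfected HepG2 cells, 24 h compound exposure, endogenous NF-kB-driven cis element; gain or loss scored versus DMSO.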

A short description of experiment [4]: ATG_NRF2_ARE_CIS: Attagene CIS-FACTORIAL HepG2 Assay for human Nuclear Factor Erythroid 2 Related Factor 2 (NFR2) response to Antioxidant Response Elements (ARE) (AID 2282992).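 On AC50: reporter mRNA level measured by RT-PCR and capillary electrophoresis fluorescence.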 The note with it: HepG2 Attagene ARE/NRF2 reporter, transcription factor activity; actives raise or lower the signal. In a few lines: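 Fluorescence intensity of reporter-specific cDNA fragments, separated by capillary electrophoresis, reflects mRNA induction in transfected HepG2 cells at 24 h. Activity is fitted bidirectionally, DMSO serving as baseline.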

Experiment [5] is described as follows: ATG_Oct_MLP_CIS: Attagene CIS-FACTORIAL HepG2 Assay for human Octamer-Binding Transcription Factor (Oct) (AID 2282993). The note with it: HepG2 Attagene cis-factorial Oct reporter, mRNA; actives raise or lower the signal. In a few lines:
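Transfected HepG2 cells, 24 h treatment. Reporter mRNA quantified by RT-PCR–capillary electrophoresis; bidirectional fitting against DMSO.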

The target in experiment [6] is Cellular tumor antigen p53 (Homo sapiens) (UniProt P04637). As to the kind of experiment: ATG_p53_CIS: Attagene CIS-FACTORIAL HepG2 Assay for human p53 Transcription Factor (AID 2282994). As to conditions: HepG2 p53 cis-element reporter, Attagene mRNA; actives raise or lower the signal. In a few lines: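 Transiently transfected HepG2 (multiple cis reporter transcription units); exposure 24 h; reporter RNA via RT-PCR, 6-FAM extension, 2 h HpaI digest at 37 C, CE detection; DMSO baseline.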
Cellular tumor antigen p53 (Homo sapiens), sequence (P04637 whole entry, looked up): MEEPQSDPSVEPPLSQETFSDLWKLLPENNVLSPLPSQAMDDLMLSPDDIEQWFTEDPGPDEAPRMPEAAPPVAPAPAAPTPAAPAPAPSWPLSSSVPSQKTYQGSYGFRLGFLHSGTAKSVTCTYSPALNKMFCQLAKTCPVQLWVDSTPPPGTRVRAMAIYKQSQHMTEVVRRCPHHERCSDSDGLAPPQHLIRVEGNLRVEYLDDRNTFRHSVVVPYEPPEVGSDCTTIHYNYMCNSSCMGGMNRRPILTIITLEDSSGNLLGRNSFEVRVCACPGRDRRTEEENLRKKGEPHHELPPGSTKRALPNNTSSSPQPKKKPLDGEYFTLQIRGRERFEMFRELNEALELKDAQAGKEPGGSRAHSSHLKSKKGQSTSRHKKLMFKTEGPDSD

The target of experiment [7] is human Peroxisome Proliferator-activated Receptor alpha (PPARa), PPARA (gene 5465) (UniProt Q07869). Description: ATG_PPARa_TRANS: Attagene TRANS-FACTORIAL HepG2 Assay for human Peroxisome Proliferator-activated Receptor alpha (PPARa) (AID 2283001; active means hit-call score of the fitted dose curve at least 0.9, where 1 is the maximum;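 on AC50: potency for gain of reporter signal over DMSO so agonist or activator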). In a few lines:
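Cells (HepG2) are transfected with multiple reporter transcription units, exposed to chemical for 24 h, then total RNA is reverse-transcribed and amplified. Labelled products are quantified by capillary electrophoresis; induction is referenced to DMSO.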

The target of experiment [8] is Nuclear receptor subfamily 1 group I member 2 (Homo sapiens) (UniProt O75469). Description: ATG_PXR_TRANS: Attagene TRANS-FACTORIAL HepG2 Assay for human Pregnane X Receptor (PXR) (AID 2283008; active means hit-call score of the fitted dose curve at least 0.9, where 1 is the maximum). In a few lines:
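Transient HepG2 transfectants carrying multiplexed reporter transcription units; PXR activity read through a Gal4 chimera. 24 h exposure. RT-PCR/CE fluorescence; upward curve fit referenced to DMSO.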

Experiment [9] concerns the target human Peroxisome Proliferator-activated Receptor delta (PPARd), PPARD (gene 5467) (UniProt Q03181). Description: ATG_PPARd_TRANS: Attagene TRANS-FACTORIAL HepG2 Assay for human Peroxisome Proliferator-activated Receptor delta (PPARd) (AID 2283002; active means hit-call score of the fitted dose curve at least 0.9, where 1 is the maximum). In a few lines: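 HepG2 cells transiently transfected with multiplexed GAL4-UAS reporter units and exogenous chimeric NR-Gal4 proteins; 24 h compound exposure. Reporter mRNA measured by RT-PCR, 6-FAM labelling, HpaI digestion and capillary electrophoresis; gain of signal versus DMSO.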

Experiment [10] deals with Peroxisome proliferator-activated receptor gamma (Homo sapiens) (UniProt P37231). As to the kind of experiment: ATG_PPARg_TRANS: Attagene TRANS-FACTORIAL HepG2 Assay for human Peroxisome Proliferator-activated Receptor-gamma (PPARg) (AID 2283007; active means hit-call score of the fitted dose curve at least 0.9, where 1 is the maximum). In a few lines: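 Read-out: reporter mRNA induction, detected by fluorescence after RT-PCR and capillary electrophoresis. Transiently transfected human HepG2 liver cells carrying a chimeric NR-Gal4 construct were dosed for 24 h; activity was fitted upward relative to DMSO.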
Peroxisome proliferator-activated receptor gamma (Homo sapiens), sequence (P37231 whole entry, looked up, the tested form may be a part): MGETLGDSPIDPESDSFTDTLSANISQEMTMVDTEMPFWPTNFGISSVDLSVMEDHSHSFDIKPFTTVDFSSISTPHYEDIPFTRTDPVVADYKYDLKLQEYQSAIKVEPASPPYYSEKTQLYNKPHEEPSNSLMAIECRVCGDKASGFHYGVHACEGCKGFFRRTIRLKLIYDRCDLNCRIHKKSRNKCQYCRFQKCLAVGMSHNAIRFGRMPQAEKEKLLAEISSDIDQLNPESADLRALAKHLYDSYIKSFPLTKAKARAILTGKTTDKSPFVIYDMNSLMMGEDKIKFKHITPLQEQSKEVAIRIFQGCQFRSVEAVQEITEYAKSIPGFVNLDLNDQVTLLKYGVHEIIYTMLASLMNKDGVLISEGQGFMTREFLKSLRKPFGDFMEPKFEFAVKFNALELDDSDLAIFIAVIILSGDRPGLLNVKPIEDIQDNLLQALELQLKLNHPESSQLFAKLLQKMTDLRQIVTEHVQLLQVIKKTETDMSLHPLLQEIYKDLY

The target of experiment [11] is human RAR-related Orphan Receptor beta (RORb), RORB (gene 6096) (UniProt Q92753). Description: ATG_RORb_TRANS: Attagene TRANS-FACTORIAL HepG2 Assay for human RAR-related Orphan Receptor beta (RORb) (AID 2283010; active means hit-call score of the fitted dose curve at least 0.9, where 1 is the maximum). In a few lines: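 Read-out is reporter mRNA induction, quantified by RT-PCR with fluorescent capillary electrophoresis, 24 h post-dose in transiently transfected HepG2 expressing exogenous NR-Gal4 chimera. Activity fitted upward versus DMSO.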
human RAR-related Orphan Receptor beta (RORb), RORB (gene 6096), sequence (Q92753 whole entry, looked up, the tested form may be a part): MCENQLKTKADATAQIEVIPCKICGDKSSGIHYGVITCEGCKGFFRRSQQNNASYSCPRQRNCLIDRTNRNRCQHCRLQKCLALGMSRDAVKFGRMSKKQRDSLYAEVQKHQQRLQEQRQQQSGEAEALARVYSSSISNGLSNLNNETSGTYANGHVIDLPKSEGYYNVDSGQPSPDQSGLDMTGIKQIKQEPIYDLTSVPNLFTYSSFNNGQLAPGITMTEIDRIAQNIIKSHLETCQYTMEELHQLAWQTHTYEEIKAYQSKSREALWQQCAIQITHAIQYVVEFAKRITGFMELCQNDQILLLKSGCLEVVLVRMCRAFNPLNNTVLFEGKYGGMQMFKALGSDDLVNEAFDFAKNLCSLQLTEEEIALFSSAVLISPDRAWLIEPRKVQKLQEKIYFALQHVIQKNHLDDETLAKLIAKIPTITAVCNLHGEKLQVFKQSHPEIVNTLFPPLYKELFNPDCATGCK

The target of experiment [12] is Retinoic acid receptor alpha (Homo sapiens) (UniProt P10276). As to the kind of experiment: ATG_RARa_TRANS: Attagene TRANS-FACTORIAL HepG2 Assay for human Retinoic Acid Receptor alpha (RARa) (AID 2283005; active means hit-call score of the fitted dose curve at least 0.9, where 1 is the maximum). The procedure, abridged:
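HepG2 cells transiently transfected with multiple reporter units expressing chimeric RARα-GAL4 fusion, with GAL4-UAS-driven reporters. After 24 h compound exposure, reporter mRNA induction quantified by RT-PCR and capillary electrophoresis with fluorescent labeling; gain-of-signal fitted relative to DMSO control.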

For experiment [13], the target named is human Retinoic Acid Receptor gamma (RARg), RARG (gene 5916) (UniProt P13631). As to the kind of experiment: ATG_RARg_TRANS: Attagene TRANS-FACTORIAL HepG2 Assay for human Retinoic Acid Receptor gamma (RARg) (AID 2283009; active means hit-call score of the fitted dose curve at least 0.9, where 1 is the maximum). The procedure, abridged:
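Transactivation of exogenous RARg-Gal4 fusion measured as reporter transcript induction after 24 h in transfected HepG2 cells. RNA reverse-transcribed, amplified, fluorescently labeled and resolved by capillary electrophoresis; increase relative to DMSO.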

In experiment [14] the target is human Retinoic Acid Receptor beta (RARb), RARB (gene 5915) (UniProt P10826). Description: ATG_RARb_TRANS: Attagene TRANS-FACTORIAL HepG2 Assay for human Retinoic Acid Receptor beta (AID 2283004; active means hit-call score of the fitted dose curve at least 0.9, where 1 is the maximum). In a few lines: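 Transient transfection of HepG2 with multiple reporter units → chemical dosing, 24 h → total RNA isolation → RT with oligo(dT) → reporter-specific PCR, 6-FAM primer extension, HpaI digest → capillary electrophoresis. Positive direction vs DMSO control.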
human Retinoic Acid Receptor beta (RARb), RARB (gene 5915), sequence (P10826 whole entry, looked up): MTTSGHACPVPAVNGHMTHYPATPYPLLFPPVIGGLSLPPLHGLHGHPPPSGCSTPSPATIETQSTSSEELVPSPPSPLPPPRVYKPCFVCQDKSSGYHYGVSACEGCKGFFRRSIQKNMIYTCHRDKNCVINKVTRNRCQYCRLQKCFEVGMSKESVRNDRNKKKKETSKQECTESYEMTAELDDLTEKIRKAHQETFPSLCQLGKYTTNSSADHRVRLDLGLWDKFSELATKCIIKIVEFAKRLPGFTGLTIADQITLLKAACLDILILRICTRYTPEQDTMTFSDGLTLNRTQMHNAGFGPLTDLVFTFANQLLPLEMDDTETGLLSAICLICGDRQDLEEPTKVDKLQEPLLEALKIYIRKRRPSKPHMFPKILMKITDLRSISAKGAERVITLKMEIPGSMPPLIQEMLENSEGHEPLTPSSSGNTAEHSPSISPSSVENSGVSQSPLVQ

human Peroxisome Proliferator-activated Receptor alpha (PPARa), PPARA (gene 5465), sequence (Q07869 whole entry, looked up): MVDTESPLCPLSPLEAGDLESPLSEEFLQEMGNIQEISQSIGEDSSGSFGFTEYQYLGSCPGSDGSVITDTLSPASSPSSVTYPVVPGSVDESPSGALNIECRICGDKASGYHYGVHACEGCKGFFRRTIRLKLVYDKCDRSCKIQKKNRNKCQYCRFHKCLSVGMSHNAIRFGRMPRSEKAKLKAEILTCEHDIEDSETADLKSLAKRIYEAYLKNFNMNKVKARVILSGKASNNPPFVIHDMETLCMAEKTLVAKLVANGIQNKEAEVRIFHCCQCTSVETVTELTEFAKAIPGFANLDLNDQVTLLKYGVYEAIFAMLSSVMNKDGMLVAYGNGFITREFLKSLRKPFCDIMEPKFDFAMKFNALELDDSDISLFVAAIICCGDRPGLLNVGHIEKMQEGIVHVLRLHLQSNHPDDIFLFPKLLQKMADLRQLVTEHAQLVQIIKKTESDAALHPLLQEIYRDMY
Retinoic acid receptor alpha (Homo sapiens), sequence (P10276 whole entry, looked up, the tested form may be a part): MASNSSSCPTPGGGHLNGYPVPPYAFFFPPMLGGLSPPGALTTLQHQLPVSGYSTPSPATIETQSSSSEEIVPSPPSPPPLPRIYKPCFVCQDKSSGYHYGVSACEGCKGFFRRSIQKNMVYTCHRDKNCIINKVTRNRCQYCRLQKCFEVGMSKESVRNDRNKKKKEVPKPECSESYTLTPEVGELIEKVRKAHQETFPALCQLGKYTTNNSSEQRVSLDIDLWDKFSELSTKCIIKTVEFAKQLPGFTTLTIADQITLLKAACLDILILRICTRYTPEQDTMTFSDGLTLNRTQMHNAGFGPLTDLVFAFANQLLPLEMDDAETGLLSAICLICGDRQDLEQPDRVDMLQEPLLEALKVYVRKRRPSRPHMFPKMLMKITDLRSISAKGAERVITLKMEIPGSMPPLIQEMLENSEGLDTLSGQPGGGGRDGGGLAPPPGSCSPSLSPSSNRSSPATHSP
human Peroxisome Proliferator-activated Receptor delta (PPARd), PPARD (gene 5467), sequence (Q03181 whole entry, looked up, the tested form may be a part): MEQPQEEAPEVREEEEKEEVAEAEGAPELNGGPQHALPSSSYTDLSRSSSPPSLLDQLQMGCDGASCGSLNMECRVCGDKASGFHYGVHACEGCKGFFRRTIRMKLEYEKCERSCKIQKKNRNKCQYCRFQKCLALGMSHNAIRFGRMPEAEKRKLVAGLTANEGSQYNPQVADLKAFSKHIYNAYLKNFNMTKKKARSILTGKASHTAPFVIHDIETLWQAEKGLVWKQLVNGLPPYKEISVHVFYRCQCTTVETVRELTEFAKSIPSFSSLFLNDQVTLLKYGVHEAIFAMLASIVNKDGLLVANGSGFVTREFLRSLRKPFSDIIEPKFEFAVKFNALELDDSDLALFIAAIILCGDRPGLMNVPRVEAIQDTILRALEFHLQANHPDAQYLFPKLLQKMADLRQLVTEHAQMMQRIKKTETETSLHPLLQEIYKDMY
Myc proto-oncogene protein (Homo sapiens), sequence (P01106 whole entry, looked up): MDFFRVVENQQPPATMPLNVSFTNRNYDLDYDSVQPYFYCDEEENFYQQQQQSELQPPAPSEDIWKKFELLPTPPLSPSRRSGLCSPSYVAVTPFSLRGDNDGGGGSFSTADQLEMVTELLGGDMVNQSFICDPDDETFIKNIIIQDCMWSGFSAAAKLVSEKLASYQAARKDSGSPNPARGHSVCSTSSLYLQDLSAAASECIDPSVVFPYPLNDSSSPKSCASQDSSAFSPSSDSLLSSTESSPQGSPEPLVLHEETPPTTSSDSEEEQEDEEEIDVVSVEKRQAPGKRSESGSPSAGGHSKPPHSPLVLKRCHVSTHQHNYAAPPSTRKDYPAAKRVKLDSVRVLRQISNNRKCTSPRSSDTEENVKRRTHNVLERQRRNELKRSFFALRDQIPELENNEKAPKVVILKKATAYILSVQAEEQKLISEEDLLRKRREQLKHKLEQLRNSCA
Nuclear receptor subfamily 1 group I member 2 (Homo sapiens), sequence (O75469 whole entry, looked up, the tested form may be a part): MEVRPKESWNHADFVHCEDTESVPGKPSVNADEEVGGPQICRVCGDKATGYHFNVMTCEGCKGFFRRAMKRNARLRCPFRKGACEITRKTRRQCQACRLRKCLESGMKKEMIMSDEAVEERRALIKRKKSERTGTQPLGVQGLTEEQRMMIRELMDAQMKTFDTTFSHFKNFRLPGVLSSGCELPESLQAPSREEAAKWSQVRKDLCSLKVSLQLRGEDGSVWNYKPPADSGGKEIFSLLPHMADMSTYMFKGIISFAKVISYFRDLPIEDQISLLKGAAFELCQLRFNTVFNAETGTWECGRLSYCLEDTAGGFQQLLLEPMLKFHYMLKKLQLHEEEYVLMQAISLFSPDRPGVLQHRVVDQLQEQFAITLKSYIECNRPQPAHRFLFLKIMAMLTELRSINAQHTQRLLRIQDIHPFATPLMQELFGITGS
human Retinoic Acid Receptor gamma (RARg), RARG (gene 5916), sequence (P13631 whole entry, looked up, the tested form may be a part): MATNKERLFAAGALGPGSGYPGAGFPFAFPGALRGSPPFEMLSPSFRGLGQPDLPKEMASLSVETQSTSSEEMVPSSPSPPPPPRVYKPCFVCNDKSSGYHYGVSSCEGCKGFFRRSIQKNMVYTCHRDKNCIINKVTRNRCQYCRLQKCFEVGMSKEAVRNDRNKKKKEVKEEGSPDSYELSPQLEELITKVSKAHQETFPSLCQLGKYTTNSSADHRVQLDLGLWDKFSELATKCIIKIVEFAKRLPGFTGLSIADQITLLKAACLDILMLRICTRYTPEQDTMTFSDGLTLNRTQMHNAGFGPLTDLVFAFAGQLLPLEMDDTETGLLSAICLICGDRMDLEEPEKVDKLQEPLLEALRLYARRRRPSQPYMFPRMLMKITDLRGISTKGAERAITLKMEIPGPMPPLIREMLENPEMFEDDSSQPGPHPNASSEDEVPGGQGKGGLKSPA

Turning to `CS(=O)(=O)c1ccc(C(=O)C2C(=O)CCCC2=O)c(Cl)c1COCC(F)(F)F`, the compound was called inactive in [1], in experiment [2], in experiment [3], in [4], in experiment [5] and in [6]. Also, the compound was classed as inactive in experiment [7] and in experiment [8].
In the case of `CC1(C)[C@H](/C=C2\CCSC2=O)[C@@H]1C(=O)OCc1coc(Cc2ccccc2)c1`, the call in experiment [1], in [2], in experiment [3], in experiment [5], in [6] and in [7] was inactive. Moreover, the call in experiment [9] and in [11] was inactive. Moreover, the results for the half-maximal activity concentration (AC50) in experiment [4], in [10] and in experiment [8] were 35.8 µM (active), 1.05 µM (active) and 0.731 µM (active), respectively.
For `CCCCC(CC)C(=O)Cl` (stereo not given), the compound was classed as inactive in experiment [1], in experiment [2], in [3], in experiment [4], in experiment [5] and in [6]. The call in experiment [7], in [10] and in experiment [8] was inactive.
Regarding `CC(=Cc1ccccc1)[N+](=O)[O-]`, the compound was called inactive in experiment [1], in experiment [5] and in experiment [11]. The AC50 in experiment [2] is 18.6 µM (active); in experiment [3] it was 11.1 µM (active); in experiment [4], 2.61 µM (active); in [6], 18 µM (active); in [7], 11.1 µM (active); in experiment [10], 3.91 µM (active).
Regarding `NC(=O)c1ccc(N)nc1`, the compound was classed as inactive in experiment [1], in experiment [2], in experiment [3], in experiment [4], in [5] and in experiment [6]. The outcome in [7], in [12], in experiment [13] and in [11] was inactive.
`Cc1cc(-c2cc(C)c(N)c(C)c2)cc(C)c1N`: the compound was called inactive in [1], in [2], in experiment [3], in [4], in experiment [5] and in experiment [9]. Further, the compound was classed as inactive in experiment [14], in experiment [12], in [13] and in experiment [11]. In addition, the AC50 in experiment [6] was 80.2 µM (active); in experiment [10], 36.3 µM (active).
On to `N#Cc1ccccc1N`, for which the result in experiment [1], in [2], in experiment [3], in experiment [4], in [5] and in experiment [6] was inactive. For the same compound, the compound was called inactive in experiment [7], in experiment [12] and in experiment [11].
In the case of `Nc1ccc(-c2ccccc2)cc1`, the compound was classed as inactive in experiment [1], in experiment [2], in experiment [3], in experiment [5], in experiment [6] and in experiment [7]. In addition, the outcome in experiment [9], in experiment [8] and in experiment [11] was inactive. For the same compound, in [4], the AC50 was 32 µM (active).
For the compound `OCC(c1ccc(Cl)cc1)c1ccc(Cl)cc1`, the compound was classed as inactive in [1], in [2], in [3] and in experiment [6]. The AC50 in [4] is 43.6 µM (active); in [5], 57.9 µM (active); in [7], 55 µM (active); in experiment [10] it was 39.2 µM (active); in [8], 20.1 µM (active).
In the case of `CCCCCCCCCCCCBr`, the call in experiment [1], in experiment [2], in [3], in [5], in [6] and in experiment [7] was inactive. Moreover, the AC50 in experiment [4] was 55.7 µM (active); in [10] it was 43.3 µM (active).
Consider `CCC[CH2][Sn]([CH2]CCC)([CH2]CCC)[CH2]CCC`, for which the AC50 in experiment [1] was 17.3 µM (active); in experiment [3] it was 11.1 µM (active); in [4] it was 5.43 µM (active); in experiment [5], 11.1 µM (active); in experiment [6] it was 18.5 µM (active); in [10], 3.29 µM (active). Moreover, the AC50 in experiment [8] is 9.24 µM (active). In addition, the call in experiment [2], in experiment [7] and in [13] was inactive.
In the case of `Cc1cc(Cl)ccc1O`, the result in experiment [1], in experiment [2], in experiment [3], in [5], in experiment [6] and in [7] was inactive. Moreover, the outcome in [12], in experiment [10] and in [8] was inactive. The half-maximal activity concentration (AC50) in experiment [4] is 37.1 µM (active).
